Screening results from PubChem BioAssay.
Most compounds without a hit are left out; they make up all but 1.2% or so of the library.
Gli-Sufu block: Gli-Sufu pathway antagonism | inhibition, % at 5 µM | 340,000 tested, 0.74% active | Sufu-KO-LIGHT fibroblasts, Gli luciferase reporter luminescence | AID 588413;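 active = inhibition above about 55%, limit read from the data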;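 also: 0% = DMSO-treated cells and 100% = wells with medium but no cells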
NCOA1 inh: inhibits human SRC1 coactivator; HEK293 GAL4-SRC1 luciferase reporter, luminescence; inhibition, % at 3.6 µM; 360,000 tested, 0.12% active;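 active = inhibition above the campaign mean plus 3 SD, with each screening campaign given its own cutoff, cut at about 60% in these data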;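 also: 0% = DMSO treated cells and 100% = gossypol at 36 µM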
NCOA3 inh: inhibits human SRC3 coactivator; HEK293 GAL4-SRC3 luciferase reporter, luminescence; inhibition, % at 3.6 µM; 360,000 tested, 0.17% active; Q9Y6Q9;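 active = inhibition above a per-campaign cutoff, the mean of all compounds plus 3 SD, cut at about 60% in these data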;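 also: 0% = DMSO-treated cells and 100% = gossypol-treated cells at 36 µM; higher means less SRC3-driven luciferase light from the GAL4 reporter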
SRC2 inh: inhibits human steroid receptor coactivator 2. HEK293 GAL4-SRC2 luciferase reporter, luminescence. inhibition, % at 9 µM. 370,000 tested, 0.17% active. Q15596;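 active = inhibition above the mean inhibition of all tested compounds plus 3 SD, set per campaign, cut at about 52% in these data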;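 also: 0% = DMSO treated cells and 100% = cells given Gossypol at 36 µM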
LRH-1 inv ag: inverse agonists of human LRH-1 (NR5A2); O00482; HEK293T StAR-luciferase reporter, LRH-1 transfected, 24 h; inhibition, % at 3.6 µM; 360,000 tested, 0.13% active;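 active = inhibition above the mean inhibition of all tested compounds plus 3 SD, cut at about 73% in these data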;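 also: 0% = DMSO wells and 100% = reporter-only cells lacking LRH-1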
Target sequence (O00482 whole entry, looked up): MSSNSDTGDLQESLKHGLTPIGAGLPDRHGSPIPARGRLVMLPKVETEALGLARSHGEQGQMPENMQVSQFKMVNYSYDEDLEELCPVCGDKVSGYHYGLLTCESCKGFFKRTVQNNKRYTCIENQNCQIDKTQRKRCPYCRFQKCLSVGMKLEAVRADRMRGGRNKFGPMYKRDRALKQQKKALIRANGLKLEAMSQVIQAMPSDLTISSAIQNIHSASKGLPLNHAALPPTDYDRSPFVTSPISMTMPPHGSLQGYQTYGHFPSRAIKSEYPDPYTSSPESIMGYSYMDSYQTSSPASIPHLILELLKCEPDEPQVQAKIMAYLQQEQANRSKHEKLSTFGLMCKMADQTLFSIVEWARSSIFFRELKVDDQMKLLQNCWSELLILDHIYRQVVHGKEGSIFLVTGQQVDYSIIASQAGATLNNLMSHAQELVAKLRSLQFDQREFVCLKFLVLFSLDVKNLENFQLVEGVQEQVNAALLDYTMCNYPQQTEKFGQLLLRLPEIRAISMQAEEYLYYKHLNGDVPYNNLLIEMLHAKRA
NR2F2 inh: blocks human COUP-TFII nuclear receptor; 370,000 tested, 0.7% active; HEK293T NGFI-A luciferase reporter, luminescence; P24468; inhibition, % at 8.6 µM;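 active = inhibition above a per-plate cutoff, mean inhibition of test wells between control levels plus 3 SD, cut at about 38% in these data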;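 also: cells cotransfected with COUP-TFII expression vector driving the NGFI-A reporter; 0% = median of COUP-TF2 test wells and 100% = reporter-only cells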
Gli antag conf: Gli-SUFU antagonism confirmation, single concentration | shares compounds with Gli-Sufu block | AID 602428 | 2,500 tested, 40% active | inhibition, % at 5 µM | Sufu-KO-LIGHT cells, Gli luciferase reporter, luminescence;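 active = mean inhibition at 5 µM reaching about 45%, limit read from the data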;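 also: plate controls were DMSO-treated cells for no effect and wells lacking cells for full effect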
Gli cytotox: counter-screen for Gli-SUFU antagonists: cytotoxicity. shares compounds with Gli-Sufu block. Sufu-KO-LIGHT cells cytotoxicity, ATP luminescence. cytotoxicity, % at 5 µM. 2,500 tested, 32% active. AID 651994;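 active = mean cytotoxicity at 5 µM above about 25%, limit read from the data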;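 also: cells exposed to compound overnight for roughly 16 to 18 hours; plate controls were DMSO wells with cells for no effect and medium without cells for full effect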
Wnt3a counter: Wnt3a reporter inhibition counter-screen; inhibition, % at 6.25 µM; Wnt-LIGHT cells, Wnt3a-driven luciferase reporter, luminescence; 2,500 tested, 20% active; shares compounds with Gli-Sufu block;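 active = mean inhibition above about 25%, limit read from the data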
* hit, by the source's call; nt = no result shown.

SMILES	Gli-Sufu block	NCOA1 inh	NCOA3 inh	SRC2 inh	LRH-1 inv ag	NR2F2 inh	Gli antag conf	Gli cytotox	Wnt3a counter
Cc1ccc(C[n+]2cccc(-c3ccccc3)c2)c(C)c1	84*	11	29	3	28	25	84*	21	56*
O=C(c1ccccc1)c1ccc(OCCOCCN2CCN(Cc3ccccc3)CC2)cc1	68*	9	10	16	29	22	20	11	-38
Cc1ccc(CN2CC=CCS2(=O)=O)cc1	nt	nt	nt	-5	nt	-8	nt	nt	nt
CC(=O)NC(CCS(C)(=O)=O)C(=O)Nc1cc(C)ccc1C (stereo not drawn)	54	-5	1	-30	-5	4	10	7	-11
CCOc1cc(OCC)cc(C(=O)N2CCC[C@@H]2C(=O)N2CCC[C@H]2C(=O)NCc2ccccc2)c1	nt	nt	nt	3	nt	3	nt	nt	nt
Cc1ccc(CC2SC(=Nc3ccccc3)N(c3ccccc3)C2=O)cc1 (stereo not drawn)	58*	4	12	-1	9	-3	19	9	-13
O=C(COC(=O)c1cnccn1)c1cccc([N+](=O)[O-])c1	50	0	10	-2	-4	5	19	16	0
CCCC(=O)N(Cc1cc(=O)[nH]c2ccccc12)c1ccc(C)cc1C	-1	11	-14	6	3	-7	nt	nt	nt
CC(=O)C1(C(=O)Nc2cc(C)cc(C)c2)CC(c2ccccn2)=NO1 (stereo not drawn)	nt	nt	nt	17	nt	11	nt	nt	nt
S=C(Nc1ccc2nc(-c3ccccn3)c(-c3ccccn3)nc2c1)N1CCCCC1	54	-35	-26	nt	-16	nt	31	11	3
CCN(CC)CCN1C(=O)C2C(C(=O)Nc3cc(C)cc(C)c3)C3C=CC2(O3)C1C(=O)NC1CCCCC1 (stereo not drawn)	64*	-16	-1	-31	11	-6	12	1	-6
COc1cccc(CN2CCN(S(=O)(=O)c3ccc(Br)cc3)CC2)c1	7	-2	0	12	6	-8	nt	nt	nt
O=S(=O)(c1cc(F)ccc1F)N1CCN(c2ccccn2)CC1	6	-2	3	9	-6	9	nt	nt	nt
C[C@@H]1C=CCCO[C@]12C(=O)N(Cc1ccc(F)cc1)c1cccc(Br)c12	nt	nt	nt	21	nt	15	nt	nt	nt
CC(=O)Nc1cc2nn(-c3ccccc3)nc2cc1Cl	-89	-99	-67	-82	-80	-49	nt	nt	nt
COc1ccc(-n2ncc3c2CC(C)(C)CC3NC(=O)CN2CCOC2=O)cc1 (stereo not drawn)	61*	3	18	2	1	-2	22	12	-10
Cc1ccc(-c2c[n+](Cc3ccc(Cl)cc3)c3n2CCC3)cc1	79*	10	28	-12	22	31	81*	33*	19
CC1(C)CC2CC(C)(CN2c2ncnc3ccccc23)C1 (stereo not drawn)	53	14	31	18	12	35	40	4	21
COc1ccc(NC(=O)CSc2nc3ccccc3c(=O)[nH]2)cc1S(N)(=O)=O	57*	1	-28	6	-21	-34	2	-9	-16
COc1ccc(CNCc2cc(OC)ccc2OC)cc1	20	0	-6	21	18	-17	nt	nt	nt
O=C(COC(=O)CSc1ccc(F)cc1)NCC1CCCCC1	95*	-7	0	3	-6	-6	30	16	-6
COc1cc(C(=O)NC2CC3CCCC(C2)N3Cc2ccccc2)cc(OC)c1OC (stereo not drawn)	18	-12	7	9	-4	7	nt	nt	nt
Cc1[nH]c(C)c(S(=O)(=O)Nc2ccccc2Cl)c1C(=O)N1CCCC1	58*	8	6	-10	9	-6	20	-1	5
O=S(=O)(c1ccc(Br)s1)N1CCC(c2nc3ccccc3o2)CC1	nt	nt	nt	-10	nt	-6	nt	nt	nt
COc1ccc(CC(=O)Nc2cccc(S(=O)(=O)N3CCCCCC3)c2)cc1OC	53	27	29	23	51	79*	49*	26*	22
SMILES	Gli-Sufu block	NCOA1 inh	NCOA3 inh	SRC2 inh	LRH-1 inv ag	NR2F2 inh	Gli antag conf	Gli cytotox	Wnt3a counter
Cn1ncc(Cl)c1C(=O)N1CCN(C23CC4CC(CC(C4)C2)C3)CC1	99*	-10	12	-4	18	11	26	4	-14
O=C1NCCOC(=O)[C@H](Cc2ccc(F)cc2)C/C=C\C[C@H]1CC(=O)N(CCO)Cc1ccccc1	-1	17	-14	-12	10	-4	nt	nt	nt
COC(=O)[C@]12C[C@H](CC(=O)N3CCOCC3)C(=O)N(Cc3ccc(Cl)cc3Cl)C1=C[C@H](C(C)(C)C)O[C@@H]2C	nt	nt	nt	-8	nt	5	nt	nt	nt
Cn1ccc(C(=O)N/N=C/c2c[nH]c3ccccc23)n1	97*	-36	-23	-29	-29	-4	6	20	-50
c1ccc(CC(Nc2cccnc2)c2ccccc2)cc1 (stereo not drawn)	nt	nt	nt	17	nt	7	nt	nt	nt
C[C@@H]1COC(=O)[C@H](NC(=O)OCC2c3ccccc3-c3ccccc32)C/C=C\C[C@@H](CC(=O)N(CCO)Cc2ccccc2)C(=O)N1	55*	4	-21	nt	12	nt	48*	30*	-14
CC(C)(C)c1ccc2c(c1)OC(C(=O)N/N=C\c1ccc[nH]1)CO2 (stereo not drawn)	90*	-2	12	6	5	34	92*	9	-14
O=C(NC1=N[C@@]2(C=C3CCCCC3n3c(=O)n(-c4ccccc4)c(=O)n32)[C@H](Cc2ccccc2)N1Cc1ccccc1)c1ccccc1 (stereo partly drawn)	nt	nt	nt	4	nt	-8	nt	nt	nt
COc1ccc(S[C@]2(C(=O)N3CCCC3)CC(=O)N(C(=O)c3ccccc3)[C@@H]2c2ccc(OC)cc2)cc1	nt	nt	nt	22	nt	16	nt	nt	nt
Cc1ccc(-n2c(-c3ccccc3)c[n+]3c2CCC3)cc1	82*	-44	33	16	21	33	84*	24	40*
COc1ccc(-n2c(SCC(=O)N3CCCC3)nnc2-c2ccncc2)cc1	nt	nt	nt	12	nt	13	nt	nt	nt
O=C(c1ccccc1)N1CCN(CC#Cc2ccccc2)CC1	99*	-80	-34	-83	-30	-22	-6	16	-38
CC(=O)c1c(C)[nH]c(C(=O)OCC(=O)Nc2ccc(C)cc2[N+](=O)[O-])c1C	77*	5	33	29	31	28	80*	27*	28*
